In the supplement of paper PMC10681739 one finds RUNX1 binding intensity and ETS1 binding intensity data, which are given here for 40 sequences.
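Wherever RUNX1 binding intensity (PBM fluorescence) in presence of ETS1, normalised to RUNX1-only experiment is given: Full-length recombinant human ETS1 or RUNX1 bound to double-stranded 36-bp genomic probes on microarrays, detected by protein-specific primary antibody and Alexa488 secondary, spot fluorescence as median of four replicate spots.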
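Wherever RUNX1 binding intensity (PBM fluorescence), RUNX1 alone is given: Full-length recombinant human RUNX1 bound to double-stranded 36-bp genomic probes on a high-density microarray, scored as Alexa488 fluorescence per spot via anti-RUNX1 antibody, median of four replicate spots.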

The first assay deals with RUNX1 (UniProt Q01196). Description: RUNX1 binding intensity (PBM fluorescence), RUNX1 alone (arbitrary fluorescence units); higher = stronger binding. The conditions noted are these: RUNX1 concentration 2 nM; ETS1 concentration 0 nM. As to the method:
(§1)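 Cooperative gcPBM on 36-bp genomic probes with neighbouring ETS1 and RUNX1 sites. Recombinant human RUNX1 (2 nM) was incubated alone or with ETS1 (25 nM) and detected with anti-RUNX1 antibody plus Alexa488 secondary. Values are medians over 4 replicate spots; the RUNX1+ETS1 data were normalised to the RUNX1-only data. The probes sit in constant array flanks that are not printed.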
As to AGCTCTAAGGTTCCGCCTGCGGGCAGCAAGCGGAGG, the RUNX1 binding intensity is 920.
CCATTTCCCCCATCACTTTGAATTGTGGTTCTTCTC came in with an RUNX1 binding intensity of 1590.
On to TCCGCCCGCGGATGCTGAGAACCGCAGCTGCACAAG, for which the RUNX1 binding intensity turned out to be 948.
Still for that read-out and setting: the figure for GGGCATGGTGGCTTCCGACCGCGGGGACCCCGAGAG is 738.
On the same count and under the same terms, to AGAGCGAGGAGGACTTCCTGCGGCAGGTCGGCGTGA belongs 652; to GAAGTGAGGTCAGGATGTGGTGGGTGACCCCTGAAA, 768; to CTGCACTTCCGGTCAGGCGGTCGGGCTGCGGGGCCC, 739.
On the same count and under the same terms, to GAGCAGTGGTGGGAAATGTGGGGTTGGGGGTAAAGG belongs 874; to AGCAGGGCTCGCCGGGAAATGTGGTTTCTCCAGCCG, 843; to AGAAGGCGCCGGAAGTGGTCCCGCAGAGGCGGGGTG, 725.
AGTAGAGGAGGAAGTTAAATGTGGTTTTCTGGGTGG showed an RUNX1 binding intensity of 857.
Still for that read-out and setting: the figure for GCCCCTAAACCGGATGCGGCAGCCACCGCGGACCCC is 1290.
TGCGACGGAAGCAGGAACTTGCTAACCACAAAACCC had an RUNX1 binding intensity of 1790.
Same read-out and setting: to ACACTGAGCTGAACGGAAATGTGGTTCTCACCTCAT belongs 774.
As to ATTAAAAAAATTTCCTTTGTGGTCACTTAGTTATTA, the RUNX1 binding intensity worked out at 1350.
Same read-out and setting: to CAGATCTGAAAGGGAAGTGGTTTCAAGAGGGTTCTT belongs 729; to GCACCACCGGAAGTAGGGCTCAACCACCGCTCATTT, 1000; to AGTCGGAAGCCATCTGCCCCAACTTGCGGTCTTCAC, 1070.
The same measure, in the same setting: to GCAGTGCAGGAAGTGCTTTGTGTGGTACAATCCCAA belongs 759; to ACTGAAAACAGCACAGGATGTGGTCTGCCAGGTGCC, 752.
Still for that read-out and setting: to ATGCCTGTAGGAGGATGTGGTTTCTACACAACTCTG belongs 926; to TAGCATGTGAGCTTCCTGTGGGTTTGTGCAGCCCCA, 708; to CCCCACCCAGACAGGAAACTGTGGCTTCTATCAGAT, 820.
GAGCTAGCCACTTCCTCCCCCACAACTACACCCAGG yielded an RUNX1 binding intensity of 976.
Same read-out and setting: the figure for TTACTTCCTGAGGGTGCACAGGCTGTGGTCGTCTAT is 760.
On the same count and under the same terms, the figure for CCATTTCCCGCCTACCGACCTGCTGCACCGCACGGA is 1430.
Sequence TGTTTTTGTTTCCGTTTACAAACCACAACAAAGGTG returned an RUNX1 binding intensity of 2390.
On the same count and under the same terms, to CGGTCAGGTCGCAGGAAACCACAGCGGCAGCGCGGC belongs 1370; to AACCTAGAAAAGGAAGCTGCGGTTTTTCAGGGTATG, 8830.
On to CGGCGCGGCGGACGTTGCTGCGGTAGGACGTGCCCG, for which the RUNX1 binding intensity was found to be 838.
The sequence ACCCCGGAAGTGTGGGCGCGGCTGCGGTTTAACCCG displayed an RUNX1 binding intensity of 2220.
The same measure, in the same setting: to CCGCCACCGGAAGCGCCCTCCTAATCCCCGCAGCGC belongs 978; to CTCAGGTTATCTAGGAAATCTACCGCACGCTAAAGT, 858.
Still for that read-out and setting: to GGCGCTAGGCTTCCGGATCGCGGTGGGCGGAGTTCA belongs 678.
Same read-out and setting: to GCCCCTTTTTCCTGGGATGAGCGGTTAGCGGAGGGG belongs 1090; to TTTCCACTTCCTGTTCTACTTGTGGCTACTGACTCA, 1100; to TACCAACAGGAATCTTTGGGGTCTAAACCGCAAACA, 3800.
In the case of AACTCCTGGCCGGAACGGCACAGACCGCACTCCCGC, the RUNX1 binding intensity was determined as 938.
Turning to ACCACACTTCCCAGGAGTCTCTGCGGCCGCGCGGAG, the RUNX1 binding intensity came to 938.
The same measure, in the same setting: the figure for GCACTACATTTCCCAGCTTTCCTCGCGGTAAAGAGA is 1270.

A further assay concerns the target T1, ETS1 (UniProt P14921).
T1 sequence: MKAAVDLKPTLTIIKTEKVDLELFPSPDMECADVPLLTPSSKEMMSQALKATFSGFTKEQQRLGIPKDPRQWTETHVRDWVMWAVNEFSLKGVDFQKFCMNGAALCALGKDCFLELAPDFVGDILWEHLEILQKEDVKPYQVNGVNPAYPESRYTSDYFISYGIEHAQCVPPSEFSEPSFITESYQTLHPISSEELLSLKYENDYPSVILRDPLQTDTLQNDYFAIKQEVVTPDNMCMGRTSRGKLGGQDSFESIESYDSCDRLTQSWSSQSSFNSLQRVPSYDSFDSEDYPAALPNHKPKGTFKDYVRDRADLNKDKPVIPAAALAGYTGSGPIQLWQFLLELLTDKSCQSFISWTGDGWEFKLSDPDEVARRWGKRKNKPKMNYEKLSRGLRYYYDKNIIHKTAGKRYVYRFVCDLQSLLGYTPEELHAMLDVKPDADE
Description: ETS1 binding intensity (PBM fluorescence) in presence of RUNX1, normalised to ETS1-only experiment (arbitrary fluorescence units); higher = stronger binding. The conditions noted are these: ETS1 concentration 1 nM; RUNX1 concentration 25 nM.
For AGAGCGAGGAGGACTTCCTGCGGCAGGTCGGCGTGA, the ETS1 binding intensity is 622.
Still for that read-out and setting: to GAAGTGAGGTCAGGATGTGGTGGGTGACCCCTGAAA belongs 1340; to CTGCACTTCCGGTCAGGCGGTCGGGCTGCGGGGCCC, 6710.
Same read-out and setting: to GAGCAGTGGTGGGAAATGTGGGGTTGGGGGTAAAGG belongs 390; to AGAAGGCGCCGGAAGTGGTCCCGCAGAGGCGGGGTG, 14100; to GCCCCTAAACCGGATGCGGCAGCCACCGCGGACCCC, 16600.
Same read-out and setting: to TGCGACGGAAGCAGGAACTTGCTAACCACAAAACCC belongs 13200; to ACACTGAGCTGAACGGAAATGTGGTTCTCACCTCAT, 3100; to CAGATCTGAAAGGGAAGTGGTTTCAAGAGGGTTCTT, 1130.
As to GCACCACCGGAAGTAGGGCTCAACCACCGCTCATTT, the ETS1 binding intensity turned out to be 13400.
Regarding ACTGAAAACAGCACAGGATGTGGTCTGCCAGGTGCC, the ETS1 binding intensity was 10100.
Same read-out and setting: to ATGCCTGTAGGAGGATGTGGTTTCTACACAACTCTG belongs 5640; to TAGCATGTGAGCTTCCTGTGGGTTTGTGCAGCCCCA, 654.
The same measure, in the same setting: the figure for GAGCTAGCCACTTCCTCCCCCACAACTACACCCAGG is 914.
Same read-out and setting: to TGTTTTTGTTTCCGTTTACAAACCACAACAAAGGTG belongs 1620; to CGGTCAGGTCGCAGGAAACCACAGCGGCAGCGCGGC, 1870; to AACCTAGAAAAGGAAGCTGCGGTTTTTCAGGGTATG, 6430.
As to ACCCCGGAAGTGTGGGCGCGGCTGCGGTTTAACCCG, the ETS1 binding intensity was 15900.
The same measure, in the same setting: the figure for TTTCCACTTCCTGTTCTACTTGTGGCTACTGACTCA is 2890; for TACCAACAGGAATCTTTGGGGTCTAAACCGCAAACA it is 2160.
The same measure, in the same setting: the figure for GCACTACATTTCCCAGCTTTCCTCGCGGTAAAGAGA is 429.

For a further assay, the target named is RUNX1 (UniProt Q01196). Description: RUNX1 binding intensity (PBM fluorescence) in presence of ETS1, normalised to RUNX1-only experiment (arbitrary fluorescence units); higher = stronger binding. The conditions noted are these: RUNX1 concentration 2 nM; ETS1 concentration 25 nM. As to the method: as §1
Chain of RUNX1 (Q01196 whole entry): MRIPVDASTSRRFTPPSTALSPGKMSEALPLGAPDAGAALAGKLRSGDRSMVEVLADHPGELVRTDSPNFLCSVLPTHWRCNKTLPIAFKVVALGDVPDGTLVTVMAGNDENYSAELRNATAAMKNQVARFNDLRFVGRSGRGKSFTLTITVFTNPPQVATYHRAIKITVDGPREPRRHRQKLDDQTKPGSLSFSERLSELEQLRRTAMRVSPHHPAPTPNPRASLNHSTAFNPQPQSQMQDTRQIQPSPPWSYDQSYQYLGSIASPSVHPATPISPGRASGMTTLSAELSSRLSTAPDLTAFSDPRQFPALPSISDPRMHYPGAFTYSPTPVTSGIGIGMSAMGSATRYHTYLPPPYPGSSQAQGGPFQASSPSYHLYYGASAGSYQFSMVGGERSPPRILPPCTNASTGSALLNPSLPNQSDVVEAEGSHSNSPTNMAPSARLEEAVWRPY
For the sequence AGCTCTAAGGTTCCGCCTGCGGGCAGCAAGCGGAGG, the RUNX1 binding intensity was found to be 902.
For the sequence CCATTTCCCCCATCACTTTGAATTGTGGTTCTTCTC, the RUNX1 binding intensity stood at 2920.
On the same count and under the same terms, the figure for TCCGCCCGCGGATGCTGAGAACCGCAGCTGCACAAG is 827; for GGGCATGGTGGCTTCCGACCGCGGGGACCCCGAGAG it is 956.
The same measure, in the same setting: to AGAGCGAGGAGGACTTCCTGCGGCAGGTCGGCGTGA belongs 1080; to GAAGTGAGGTCAGGATGTGGTGGGTGACCCCTGAAA, 1090.
The same measure, in the same setting: to CTGCACTTCCGGTCAGGCGGTCGGGCTGCGGGGCCC belongs 2680; to GAGCAGTGGTGGGAAATGTGGGGTTGGGGGTAAAGG, 843.
On to AGCAGGGCTCGCCGGGAAATGTGGTTTCTCCAGCCG, for which the RUNX1 binding intensity was found to be 952.
The same measure, in the same setting: the figure for AGAAGGCGCCGGAAGTGGTCCCGCAGAGGCGGGGTG is 2500; for AGTAGAGGAGGAAGTTAAATGTGGTTTTCTGGGTGG it is 1130.
On the same count and under the same terms, the figure for GCCCCTAAACCGGATGCGGCAGCCACCGCGGACCCC is 3550.
On the same count and under the same terms, to TGCGACGGAAGCAGGAACTTGCTAACCACAAAACCC belongs 3420; to ACACTGAGCTGAACGGAAATGTGGTTCTCACCTCAT, 1140.
Regarding ATTAAAAAAATTTCCTTTGTGGTCACTTAGTTATTA, the RUNX1 binding intensity amounted to 1520.
Same read-out and setting: the figure for CAGATCTGAAAGGGAAGTGGTTTCAAGAGGGTTCTT is 865; for GCACCACCGGAAGTAGGGCTCAACCACCGCTCATTT it is 1980.
For the sequence AGTCGGAAGCCATCTGCCCCAACTTGCGGTCTTCAC, the RUNX1 binding intensity turned out to be 1080.
Same read-out and setting: to GCAGTGCAGGAAGTGCTTTGTGTGGTACAATCCCAA belongs 1030.
Same read-out and setting: the figure for ACTGAAAACAGCACAGGATGTGGTCTGCCAGGTGCC is 1440.
For the sequence ATGCCTGTAGGAGGATGTGGTTTCTACACAACTCTG, the RUNX1 binding intensity stood at 1400.
As for TAGCATGTGAGCTTCCTGTGGGTTTGTGCAGCCCCA, the RUNX1 binding intensity came out at 1440.
The same measure, in the same setting: to CCCCACCCAGACAGGAAACTGTGGCTTCTATCAGAT belongs 1550; to GAGCTAGCCACTTCCTCCCCCACAACTACACCCAGG, 3420.
The same measure, in the same setting: to TTACTTCCTGAGGGTGCACAGGCTGTGGTCGTCTAT belongs 2070; to CCATTTCCCGCCTACCGACCTGCTGCACCGCACGGA, 3390; to TGTTTTTGTTTCCGTTTACAAACCACAACAAAGGTG, 4730.
The same measure, in the same setting: the figure for CGGTCAGGTCGCAGGAAACCACAGCGGCAGCGCGGC is 1840; for AACCTAGAAAAGGAAGCTGCGGTTTTTCAGGGTATG it is 12300; for CGGCGCGGCGGACGTTGCTGCGGTAGGACGTGCCCG it is 875.
ACCCCGGAAGTGTGGGCGCGGCTGCGGTTTAACCCG: the RUNX1 binding intensity is 8200.
As for CCGCCACCGGAAGCGCCCTCCTAATCCCCGCAGCGC, the RUNX1 binding intensity turned out to be 1920.
Same read-out and setting: the figure for CTCAGGTTATCTAGGAAATCTACCGCACGCTAAAGT is 793; for GGCGCTAGGCTTCCGGATCGCGGTGGGCGGAGTTCA it is 1230; for GCCCCTTTTTCCTGGGATGAGCGGTTAGCGGAGGGG it is 1080.
Still for that read-out and setting: to TTTCCACTTCCTGTTCTACTTGTGGCTACTGACTCA belongs 3380; to TACCAACAGGAATCTTTGGGGTCTAAACCGCAAACA, 5090.
Same read-out and setting: the figure for AACTCCTGGCCGGAACGGCACAGACCGCACTCCCGC is 917.
With ACCACACTTCCCAGGAGTCTCTGCGGCCGCGCGGAG, the RUNX1 binding intensity is 801.
On to GCACTACATTTCCCAGCTTTCCTCGCGGTAAAGAGA, for which the RUNX1 binding intensity is 1270.
